Compound activity: PubChem, National Center for Advancing Translational Sciences (NCATS)
A selection: hits, their analogues and other compounds. The true share with any hit is near 7.3%.
FLuc counter – counter-screen for miR-21 project: firefly luciferase inhibitors or activators. purified FLuc, Km substrates, luminescence inhibition. Potency, µM (series often up to 57.5 µM), usual class: inhibitors. 6.9% of 360,000 active. AID 588342; further: nearly all actives have a fitted effect of over 55% in size
Target sequence (P08659 whole entry, looked up): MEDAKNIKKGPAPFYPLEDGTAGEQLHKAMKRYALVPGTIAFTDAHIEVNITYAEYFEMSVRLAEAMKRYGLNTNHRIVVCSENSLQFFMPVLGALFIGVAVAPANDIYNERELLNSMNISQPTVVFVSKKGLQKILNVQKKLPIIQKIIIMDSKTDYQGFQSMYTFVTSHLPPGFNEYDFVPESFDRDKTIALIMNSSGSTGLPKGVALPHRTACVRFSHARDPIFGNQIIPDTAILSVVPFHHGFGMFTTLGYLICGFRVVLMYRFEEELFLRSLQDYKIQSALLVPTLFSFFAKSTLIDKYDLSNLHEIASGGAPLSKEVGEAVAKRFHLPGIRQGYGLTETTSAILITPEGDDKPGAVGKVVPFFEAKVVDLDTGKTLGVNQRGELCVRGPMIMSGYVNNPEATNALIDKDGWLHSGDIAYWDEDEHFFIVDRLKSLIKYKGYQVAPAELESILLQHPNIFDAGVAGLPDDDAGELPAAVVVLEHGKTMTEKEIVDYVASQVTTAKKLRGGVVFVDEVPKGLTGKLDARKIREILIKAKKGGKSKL
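Purified P. pyralis luciferase (10nM final) with 10uM D-luciferin and 10uM ATP (Km levels) in 50mM Tris acetate pH 7.5, 10mM Mg acetate, 0.01% Tween-20, 0.05% BSA; qHTS 6-point titration, ~60 µM downward; luminescence read.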
NPC1 prom act – NPC1 promoter activation | Potency, µM (doses to about 9.22 µM), most hits filed as activators | Huh7 NPC1 promoter luciferase reporter, 24 h | AID 485313 | 2.4% of 320,000 active; further: nearly all actives have a fitted effect of over 60% in size
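Stable NPC1-promoter luciferase Huh7 line; cpd (DMSO) 24 h, 37 °C, 5% CO2; Amplite luciferase reagent 10 min RT; luminescence readout. qHTS format.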
SMN2 splice up – SMN2 splice variant enhancement; AID 1458; 2.8% of 210,000 active; Potency, µM (series often up to 46.1 µM), most hits filed as activators; HEK293 SMN2-luciferase splicing reporter, luminescence, 30-36 h; further: nearly all actives have a fitted effect of over 55% in size
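HEK293 cells carry an SMN2 […]–luciferase reporter in which exon 7 inclusion puts luciferase in frame. Cells were plated 10-12 h before compound addition, then incubated 30-36 h at 37C. ONE-Glo luminescence was read; sodium butyrate at 4.5 mM final served as control.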
uPA generation – inhibitors of cell surface uPA generation; cell surface uPA generation assay, qHTS; Potency, µM (doses to about 38.3 µM), hits mostly inhibitors; 0.31% of 330,000 active; AID 540303; active means well fitted inhibition curve with a large enough effect; inconclusive means small, poorly fitted or top-dose-only effect; inactive means no such curve, though single readings can be large or run the other way; tested in mouse RAW 264.7 cells; further: nearly all actives have a fitted effect of over 55% in size
ELG1 genotoxic – induces genotoxicity in HEK293T cells with luciferase-tagged ELG1. AID 504466. HEK293T ELG1-luciferase reporter, luminescence, 16 h. Potency, µM (doses to about 46 µM), hits mostly activators. 1.3% of 330,000 active; further: nearly all actives have a fitted effect of over 60% in size
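DMSO vehicle served as control against compound-treated ELG1-luciferase HEK293T cells; exposure lasted 16 hr at 37 °C and 5% CO2, followed by ONE-Glo luminescence detection after 30 min.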
Rab9 promoter act – Rab9 promoter activation; Huh7 Rab9 promoter-luciferase reporter, luminescence, 24 h; Potency, µM (titrated, usually from 9.22 µM), hits mostly activators; 2.8% of 320,000 active; AID 485297; further: nearly all actives have a fitted effect of over 60% in size
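Huh7 reporter line, Rab9 promoter upstream of luciferase. Compound exposure 24 h at 37 °C in reduced-serum medium with 10% FBS. Read-out: luminescence.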
Numbers stand for hits; i = inactive; ? = inconclusive; nt = no result shown; [ ] = remark or other dose. Unless noted, the call rests on the fitted dose curve; in most records, active means well fitted curve in the direction sought with a large enough effect; inconclusive means small, poorly fitted or top-dose-only effect, or another doubt; inactive means no such curve, though single readings can be large; an effect the other way counts as inactive or inconclusive.

SMILES | FLuc counter | NPC1 prom act | SMN2 splice up | uPA generation | ELG1 genotoxic | Rab9 promoter act
COc1ccccc1/C=C1\SC(N2CCC(C)CC2)=NC1=O | 12µM | i | nt | i | ? | i
Cc1cc(C)n(-c2nnc(NC(C)(C)C)nn2)n1 | 21µM | ? | 13µM | i | ? | 3.2µM
O=C(NCCc1ccccc1Cl)c1ccc2c(c1)nc1n2CCCCC1 | 0.536µM | nt | nt | nt | nt | nt
CCc1nnc(NC(=O)c2ccc(OC)cc2)s1 | 4.78µM | 0.708µM | 3.16µM | i | i | 0.316µM
N/C(=N\OC(=O)c1cc(Cl)ccc1Cl)c1ccncc1 | 13.5µM | i | nt | i | ? | ?
Cc1cc(N/N=C/c2ccccc2)nc(N2CCOCC2)n1 | 12µM | i | nt | i | i | i
Cc1cc(C)c(C(=O)/C=C/c2ccc(C(C)C)cc2)c(=O)[nH]1 | ? | i | i | i | i | i
CN(C)C(=O)CSc1nnc2sc3ccccc3n12 | i | i | i | i | i | i
Nc1ccc(-c2cc3ccccc3oc2=O)cc1 | 21µM | i | nt | i | i | i
Cn1c(=O)oc2cc(S(=O)(=O)CCC(=O)N3CCN(c4cccc(Cl)c4)CC3)ccc21 | i | nt | nt | nt | nt | nt
COc1ccc(Cl)cc1NC(=O)c1sc(-n2nc(C)c(Cc3ccccc3)c2C)nc1C | i | nt | nt | nt | nt | nt
C=CC[C@H](CC(=O)N[C@H](CO)Cc1ccccc1)C(=O)N[C@@H](COC(=O)[C@@H](CC=C)Cc1ccc(F)cc1)Cc1c[nH]c2ccccc12 | nt | nt | nt | i | i | nt
COc1ccc(C(=O)Oc2ccc(C(C)=O)cc2)c(OC)c1 | 12µM | i | i | i | i | i
O=C(COC(=O)c1ccccc1Cl)Nc1cccnc1Cl | ? | i | nt | i | i | i
CN(C)c1ccc(/C=N/NC(=O)C2CC2c2ccccc2)cc1 (configuration not stated) | ? | i | nt | ? | i | i
O=C(COc1ccccc1C(=O)N/N=C\c1ccc(O)c(O)c1)N/N=C/c1ccc(O)c(O)c1 | 6.7µM | i | ? | i | i | i
Nc1c(N=Nc2cccc(Cl)c2)c(=O)[nH]n1-c1ccccc1 | i | i | i | i | i | i
CCN1CCN(C(c2ccccc2Cl)c2sc3nc(-c4ccco4)nn3c2O)CC1 (configuration not stated) | i | nt | nt | nt | nt | nt
CC(C)COc1ccc(/C=C2/Sc3ccccc3C2=O)cc1 | 1.3µM | ? | ? | i | ? | i
O=[N+]([O-])c1ccc(N/N=C/c2cccnc2)cc1 | ? | i | nt | i | i | i
Cc1cccc2c(=O)cc(CSCC(=O)Nc3ccc(Cl)cc3)[nH]c12 | i | nt | nt | nt | nt | nt
Cc1cc(-c2ccc(C(=O)O)s2)cnc1N | 12µM | ? | 13µM | i | ? | ?
CCC(=O)N1CCc2cc(Br)cc(S(=O)(=O)NCCc3cccc(C)c3)c21 | i | nt | nt | nt | nt | nt
O=C(Nc1ccc(Cl)cc1Cl)c1ccc(-c2ccccc2)cc1 | i | i | i | i | i | i
Fc1ccc(C(c2ccc(F)cc2)N2CCN(C/C=C\c3ccccc3)CC2)cc1 | nt | nt | i | nt | nt | nt
SMILES | FLuc counter | NPC1 prom act | SMN2 splice up | uPA generation | ELG1 genotoxic | Rab9 promoter act
Cn1c(CNc2ccccc2O)nc2ccccc21 | ? | i | i | ? | i | i
CCOC(=O)c1ccc(S(=O)(=O)N2CCN(C3CCCC3)CC2)cc1 | i | i | nt | i | i | i
Cc1ccc(F)cc1NC(=O)c1ccc(OCC2CCCO2)cc1 (configuration not stated) | nt | nt | nt | i | i | nt
Cc1cc(N2CCC(C)CC2)nc2ccc(NC(=O)Cc3c(F)cccc3Cl)cc12 | i | nt | i | nt | nt | nt
CCOC(=O)CC1=NN(c2ccccc2)C(=O)C1 | i | i | i | i | i | i
O=C(OCC(=O)c1ccc(Cl)s1)c1ccccn1 | 7.57µM | i | i | i | i | i
CCOC(=O)CC(=O)CSc1nc2c(cc1C#N)CCCCCC2 | ? | i | i | i | i | i
Cc1ccc(/C=c2/sc3nnc(-c4ccccc4Cl)n3c2=O)o1 | 15µM | i | i | i | i | i
Cc1ccc(-c2cc(C(=O)NCCc3ccccc3)c3c(-c4ccc(C)cc4)[nH]nc3n2)cc1 | i | nt | nt | nt | nt | nt
Cc1cc(C)c2sc(NC(=O)c3ccc(N4C(=O)CCC4=O)cc3)nc2c1 | 2.4µM | i | nt | i | i | i
COc1cccc(C(=O)Nc2nnc(SCC(=O)NC3CCCC3)s2)c1 | 2.7µM | ? | nt | i | ? | ?
CC(C)c1ccc(C2Sc3ccccc3NC3=C2C(=O)c2ccccc23)cc1 (configuration not stated) | 6µM | nt | i | nt | nt | nt
N#Cc1ccccc1-c1csc(N2CCC(C(N)=O)CC2)n1 | i | nt | nt | nt | nt | nt
CC(=O)c1cc(C#N)c(SCc2ccccc2C#N)nc1C | 15.1µM | i | i | i | i | i
Oc1ccc(/C=C/c2ccc3cccc(O)c3n2)cc1Br | 17µM | i | nt | ? | 18µM | i
COc1ccc(-c2cnnc(N/N=C/c3ccc(O)cc3)n2)cc1 | 1.7µM | i | i | i | ? | i
O=C(COc1ccccc1[N+](=O)[O-])Nc1ccc2c(c1)OCO2 | 4.78µM | 2.51µM | 12.6µM | ? | 9.2µM | 2.24µM
O=C(Nc1ccccc1)c1ccc(NC(=O)C2CC2)cc1 | 7.6µM | 1.6µM | nt | i | 21µM | 2.8µM
CC(C)(C)c1ccc(OCc2nc(-c3ccccn3)no2)c(Br)c1 | 3µM | nt | 13µM | i | nt | nt
COc1ccc(-c2nc3n(c2C)Cc2ccccc2-3)cc1 | 2.39µM | 2.51µM | nt | i | 13µM | ?
CCc1ccc(Oc2cc(C)nc(N)n2)cc1 | 4.26µM | 3.16µM | 10µM | i | ? | 3.16µM
COc1ccc(C2CC(=O)c3cc(-c4nc(-c5ccc(Cl)cc5)cs4)c(=O)[nH]c3C2)cc1OC (configuration not stated) | i | nt | i | nt | nt | nt
COc1ccc(-c2cccc(NS(=O)(=O)c3cccc([N+](=O)[O-])c3)c2)nn1 | i | i | nt | i | i | i
O=C1OC(c2ccc(F)cc2)=N/C1=C\C=C/c1ccccc1 | ? | i | nt | i | i | i
COc1ccc(-c2cc(C(=O)OCC(=O)NC(C)C)c3ccccc3n2)cc1 | 6.75µM | i | i | i | i | i
SMILES | FLuc counter | NPC1 prom act | SMN2 splice up | uPA generation | ELG1 genotoxic | Rab9 promoter act
COc1ccc(C(=O)Nc2ccccc2C(=O)O)cc1Cl | 5.4µM | ? | i[1.84 µM] | i | ? | 3.5µM
O=C(N/N=C/c1ccc(OC(=O)c2ccc3c(c2)OCO3)cc1)c1cncc(Br)c1 | i | i | i | i | i | i
Cc1cc(C(=O)N/N=C/c2cccs2)n[nH]1 | ? | ? | ? | i | ? | ?
CC(=O)c1ccc(NC(=O)c2onc(C)c2Cl)cc1 | ? | 1.4µM | nt | ? | ? | 0.63µM
CC1CCN(c2nc(-c3ccncc3)nc3ccccc23)CC1 | i | i | i | i | i | i
O=C(Nc1nc2c(s1)CCCC2)C1COc2ccccc2O1 (configuration not stated) | 0.757µM | 0.562µM | 0.501µM | ? | 0.581µM | 0.316µM
COC(=O)c1cc(NS(=O)(=O)c2ccc3c(c2)OCCO3)ccc1Cl | ? | nt | i | nt | nt | nt
CCc1ccc(NC(=O)C(Cc2ccccc2)NS(=O)(=O)c2ccc3c(c2)c(=O)n(C)c(=O)n3C)cc1 (configuration not stated) | i | nt | i | nt | nt | nt
O=C(O)/C=C/C(=O)Nc1ccc(Cl)c(C(=O)O)c1 | i | i | nt | i | i | i
Cc1cccc(S(=O)(=O)Nc2cccc(-c3ccc(N4CCCCC4)nn3)c2)c1 | 3.4µM | nt | nt | nt | nt | nt
CCN(CC(=O)Nc1ccc(OC)cc1)C(=O)c1cc(S(=O)(=O)N(C)C)ccc1N1CCCC1 | i | i | nt | i | i | i
